Test results published in PubChem BioAssay (NCI).
Compounds without any hit were thinned out: in the full panel of roughly 83,000, 20% have a hit.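 Single-concentration screen, 48 h exposure, 96-well plates. Endpoint: percent growth. Below 10 = active.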 Values without a mark were called inactive. Calls of active or inactive are those of the source.

These molecules were tested on UO-31 renal (assay: NCI-60 one-dose screen, 48 h (100 = growth as untreated, 0 = no growth, -100 = all killed)). Settings: 10 µM.
With `CCCCCCCNc1nc(C=O)ncc1-c1ccc(C(F)(F)F)cc1` the growth was 63.1%.
For `CCCCCCN1CCN(Cc2ccc(N(CC)CC)cc2)C(=O)C1=O`, the growth was 34.8%.
`O=C(Nc1cccc(-n2cc(-c3ccncc3)c(-c3ccc(O)c(Cl)c3)n2)c1)Nc1ccc(Cl)c(Cl)c1` was tested, and the growth was -11.3% (active).
Work on `S=C1SCC(c2ccccc2)S1` (stereo not given) yielded a growth of 104%.
`COc1cccc(C(=O)Nc2ccc(CN3CCc4nc5cc(OC)c(OC)cc5cc43)cc2)c1` showed a growth of 27.5%.
For `COc1ccc(-c2nn(-c3cccc(NC(=O)c4cc(C(F)(F)F)cc(C(F)(F)F)c4)c3)cc2-c2ccncc2)cc1Cl`, the growth was 43%.
`O=C(Nc1ccccc1)Nc1cccc(-n2cc(-c3ccncc3)c(-c3ccc(O)c(Cl)c3)n2)c1` gave a growth of 26.9%.
`N#CCCN1C/C(=C/c2ccc(Cl)cc2)C(=O)/C(=C/c2ccc(Cl)cc2)C1` was tested, and the growth was -95.5% (active).
In the case of `COc1ccc(-c2nn(-c3cccc(NC(=O)c4cccc(C(F)(F)F)c4)c3)cc2-c2ccncc2)cc1Cl`, the growth is reported as 13.9%.
`COc1ccc([N+](=O)[O-])c(C(=O)O)c1` showed a growth of 88%.
With `CN(C)CCN=c1nc2c(c(N)n1-c1ccccc1)c(=S)n(-c1ccccc1)c(=S)n2-c1ccccc1` the growth was 3.1% (active).
Molecule `O=C(Nc1cccc(-n2cc(-c3ccncc3)c(-c3ccc(O)c(Cl)c3)n2)c1)c1cccc(C(F)(F)F)c1` has a growth of 15.8%.
`COc1cccc(NC(=O)c2sc3nc4c(cc3c2N)C(O)CCC4)c1` (stereo not given) was tested, and the growth was 40.3%.
Work on `O=S(=O)(NCCCNc1nccc(-c2c(-c3ccc(F)cc3)nc3sccn23)n1)c1ccc2ccccc2c1` yielded a growth of 13.1%.
In the case of `COc1ccc(-c2nn(-c3cccc(NC(=O)Nc4cccc(C(F)(F)F)c4)c3)cc2-c2ccncc2)cc1Cl`, the growth is reported as -4.03% (active).
For `COc1ccc(-c2nn(-c3cccc(NC(=O)c4ccc(Cl)c(Cl)c4)c3)cc2-c2ccncc2)cc1Cl`, the growth was 47.6%.
In the case of `Cc1c(Cl)cccc1NC(=O)c1sc2nc3c(cc2c1N)C(=O)CCC3`, the growth is reported as 33.3%.
For `COc1cc(/C=C/C(=O)c2ccc(Cl)cc2)ccc1OS(=O)(=O)c1ccc(C)cc1`, the growth was 74.2%.
`O=C(N/N=C/c1cc2ccccc2c2ccccc12)c1cc(O)c(O)c(O)c1` gave a growth of 39.2%.
Molecule `COc1ccc(-c2nn(-c3cccc(NC(=O)c4ccc(N5CCOCC5)c(C(F)(F)F)c4)c3)cc2-c2ccncc2)cc1Cl` has a growth of 40.9%.
With `COc1ccc(-c2cc(/C=C/C(=O)c3cc(OC)c(OC)c(OC)c3)[nH]n2)cc1OC` the growth was -92.1% (active).
Molecule `CC1=C(N2CCOCC2)C(N2CCOCC2)=C(C)C(=O)C1=O` has a growth of 83.6%.
`Cc1ccc(C)c(C(O)(c2cc(C)ccc2C)C2(O)CCCCC2)c1` gave a growth of 87.7%.
Work on `COc1ccc(-c2nn(-c3cccc(NC(=O)c4ccc5c(c4)OCCO5)c3)cc2-c2ccncc2)cc1Cl` yielded a growth of 16%.
For `Cc1ncc(-c2ccoc2)c(NC2CCCCCC2)n1`, the growth was 71.7%.
In the case of `O=S(=O)(NCCNc1nccc(-c2c(-c3ccc(F)cc3)nc3sccn23)n1)c1ccc2ccccc2c1`, the growth is reported as 43.4%.
Work on `COc1ccc2c(c1)nc(N)c1c3cccnc3cn21` yielded a growth of 42.3%.
Work on `O=C(Nc1cccc(-n2cc(-c3ccncc3)c(-c3ccc(O)c(Cl)c3)n2)c1)c1ccc(Cl)c(Cl)c1` yielded a growth of 36.3%.
Molecule `CCN1CCCC1CNC(=O)c1ncc(-c2ccc(C(F)(F)F)cc2)c(NC2CCCCCC2)n1` (stereo not given) has a growth of 45%.
`Clc1ccc(-c2cn(-c3ccccc3)c(-c3ccccc3)n2)c(Cl)c1` was tested, and the growth was -66.9% (active).
`CCCCCCCCCCCCCCCC(=O)OC1[C@@H](OC(=O)CCCCCCCCCCCCCCC)[C@@H](C(=O)N[C@@H](CCCCN)C(=O)OC)O[C@H]1n1cnc2c(=O)[nH]c(NC(=O)C(C)C)nc21` (stereo not given in full) was tested, and the growth was 87.1%.
Molecule `O=c1oc2cc(OS(=O)(=O)c3ccccc3)ccc2c2c1CCCCC2` has a growth of 59.4%.
Work on `O=C1Nc2ccccc2C1=NC1CCCCC1` yielded a growth of 55.5%.
`O=C(Nc1cccc(-n2cc(-c3ccncc3)c(-c3ccc(O)c(Cl)c3)n2)c1)c1ccc(N2CCOCC2)c(C(F)(F)F)c1` was tested, and the growth was 13.1%.
`O=C(Nc1ccc(OS(=O)(=O)c2ccccc2)cc1)C12CC3CC(CC(C3)C1)C2` gave a growth of 44.6%.
